In the library only some 3.6% were active in any assay of this set; here they are far more common.
MazF activator: activators of E. coli MazEF toxin-antitoxin RNase | FAM/BHQ RNA-DNA oligo cleavage fluorescence, 5 h | activation, % at 20 µM | hit rate 0.32% among 350,000 | AID 504720; in the data active = activation above about 50%
Target sequence (P0AE70 whole entry, looked up): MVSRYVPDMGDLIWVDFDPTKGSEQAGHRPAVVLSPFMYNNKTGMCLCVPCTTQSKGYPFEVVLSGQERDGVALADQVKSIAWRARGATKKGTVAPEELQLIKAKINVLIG
Autofluor counter: counter-screen for toxin protease inhibitors: compound fluorescence; compound autofluorescence counterscreen, microsphere flow cytometry; stronger effect = higher value; fluorescence intensity (test concentration not listed); hit rate 3.1% among 360,000; AID 624483; in the data active = fluorescence intensity above about 16000; inconclusive = no clear call, values can overlap the other calls
BoNT F protease: BoNT F light chain protease inhibition | Multiplex microsphere protease cleavage assay, flow cytometry | AID 588497 | hit rate 0.22% among 360,000 | inhibition, % at 10 µM; in the data active = inhibition above about 35%, passing the limit was not always enough; inconclusive = no clear call, values can overlap the other calls; also: plate controls were buffer without enzyme for full effect and enzyme alone for no effect
BoNT A protease: blocks Botulinum neurotoxin A light chain protease; multiplex microsphere protease substrate cleavage, flow cytometry; inhibition, % at 10 µM; hit rate 0.17% among 360,000; AID 588499; also: plate controls were buffer without enzyme for full effect and enzyme alone for no effect
Anthrax LF prot: anthrax lethal factor protease inhibition; multiplex microsphere protease cleavage assay, LF; inhibition, % at 10 µM; hit rate 0.12% among 360,000; AID 588501; also: plate controls were buffer without enzyme for full effect and enzyme alone for no effect
Numbers without * were called inactive; ? = inconclusive; . = no result given; + = active, no number. Rule as the data show it, unless noted: active = inhibition above about 30%; inconclusive = no clear call, values can overlap the other calls; inactive = below that.

SMILES	MazF activator	Autofluor counter	BoNT F protease	BoNT A protease	Anthrax LF prot
COc1cnc(SCc2c(Cl)cccc2Cl)nc1Cl	-6	20944*	-7	-3	-7
COCCNC(=O)CSc1nc2cc(OC)c(OC)cc2c(=O)n1Cc1ccc(OC)cc1	5	22751*	0	?	-1
COc1cccc(/C=N/n2c(N)nc3ccccc32)c1OC	0	12296	-2	0	-4
CCN(CC)S(=O)(=O)c1ccc(S(=O)(=O)N(CC(=O)Nc2ccccc2)Cc2ccco2)cc1	5	22492*	3	4	0
CS(=O)(=O)c1ccc(C(=O)OCC(=O)NCc2cccs2)cc1[N+](=O)[O-]	-1	3609	-5	0	-15
COC(=O)CSc1nc2cc3c(cc2cc1C)OCCO3	0	13228	-1	1	1
CCC1Oc2ccc(C)cc2N(CC(=O)NCCC2=CCCCC2)C1=O (configuration not stated)	5	18757*	7	?	1
COC(=O)c1ccsc1NC(=O)CSc1nnnn1-c1ccccc1SC	8	24392*	-4	-4	-1
O=C(CC1SC(N2CCOCC2)=NC1=O)Nc1cccc(C(F)(F)F)c1 (configuration not stated)	-1	7674	1	2	0
O=C(Nc1ccccc1C(F)(F)F)c1cc(-c2ccccc2O)on1	-2	10120	-9	-1	-3
CCn1c(SCC(=O)NCc2ccco2)nnc1-c1cccs1	-2	19582*	6	?	-7
CCCCN(CCCC)S(=O)(=O)c1ccc(NC(=O)CN2CCOCC2)cc1	-6	20756*	4	5	1
S=C1SCN(Cc2ccccn2)CN1Cc1ccco1	-4	16488*	-3	1	2
O=C(c1ccc(Cl)cc1)c1cnc(Nc2ccccc2Cl)s1	14	20938*	-7	?	-1
CNC(=O)COC(=O)c1ccccc1Oc1ccccc1	-10	16994*	1	-1	-1
C(=N\NC1=Nc2cccc3cccc1c23)/c1ccccn1	9	3855	-27	5	-10
O=C(NC1CCCCCC1)c1ccco1	5	4319	4	0	0
COc1ccc(NC(=O)Cn2nc(C(F)(F)F)c3c2CCCC3)cc1OC	-2	22117*	-7	?	-2
Cc1ccc(OCC(=O)Nc2ccon2)c([N+](=O)[O-])c1	-2	4860	0	1	2
Cc1ccc(C)c(S(=O)(=O)NCc2ccc(C(=O)N3CCOCC3)cc2)c1	-12	4640	-6	-1	-1
CC1CCN(C(=O)COC(=O)c2ccc(Cl)nc2)CC1	0	5274	1	3	0
CC1(C)CC(=O)c2cnc(N3CCc4ccccc43)nc2C1	3	.	.	.	.
Cc1ccc(NC(=O)CC2NCCNC2=O)cc1 (configuration not stated)	-4	3699	4	0	-2
CCc1ccc2oc(C(=O)NCc3ccncc3)c(C)c2c1	6	16440*	7	10	-11
CC(OC(=O)CCN=C1NS(=O)(=O)c2ccccc21)C(=O)Nc1ccc(S(N)(=O)=O)cc1 (configuration not stated)	8	4076	-3	0	-5
SMILES	MazF activator	Autofluor counter	BoNT F protease	BoNT A protease	Anthrax LF prot
O=C(CCNC(=O)C1CCN(S(=O)(=O)c2ccc(F)cc2)CC1)NCc1cccc(Cl)c1	-2	5049	5	1	3
COc1cccc(NC(=O)CSCC(=O)Nc2ccccc2)c1	10	2668	3	1	-2
O=C(/C=C/c1ccc(Cl)c(Cl)c1)NCc1ccco1	-2	2025	35*	3	2
COc1ccccc1NC(=O)COc1cccc(-n2cnnn2)c1	2	18765*	-10	-6	-1
CCCNC(=O)C1(C)CCCN(Cc2c3ccccc3nn2C)C1 (configuration not stated)	.	3545	9	0	3
Cc1ccnc(NC(=O)CCc2c(C)nc3ncnn3c2C)c1	0	20457*	2	1	-2
Nc1nc2ccc(Cl)cc2cc1C(=O)NC1CC1	.	6048	-4	1	2
O=C(NC1CC1)C1=C[C@H](c2ccc(C(F)(F)F)cc2)C[C@H](OCc2ccc(CO)cc2)O1	199*	4156	6	0	-5
CCc1c(O)nc(SCC(=O)c2ccccc2)n(-c2ccccc2)c1=O	-7	4348	?	-10	-8
